# Only some compounds are listed: those with a hit (about 3.2% of all), similar ones and a draw of the others.
# LASV entry inh – blocks Lassa virus binding to or entry into cells; 300,000 tested, 1.2% active; Lassa virus pseudotype entry inhibition, cell reporter; Potency, µM (titrated, usually from 37.9 µM), for inactives: at the top dose activity change, negative = inhibition, most hits filed as inhibitors; AID 540256; calls by dose curve; tested in HEK293 cells; note: nearly all actives have a fitted effect of over 50% in size
# Vaccinia Venus – vaccinia inhibition (Venus reporter) | 330,000 tested, 0.46% active | Vaccinia virus Venus reporter expression, fluorescence | Potency, µM (top dose mostly 36.5 µM), for inactives: at the top dose activity change, negative = inhibition, usual class: inhibitors; calls by dose curve; tested in A549 cells; note: nearly all actives have a fitted effect of over 30% in size
# Marburg entry inh – blocks Marburg virus binding to or entry into cells | Marburg virus pseudotyped entry inhibition, cell reporter | Potency, µM (doses to about 37.8 µM), inactives show at the highest dose activity change, negative = inhibition, most hits filed as inhibitors | 300,000 tested, 1.8% active | AID 540276; calls by dose curve; tested in HEK293 cells
# Vaccinia mCherry – inhibitors of vaccinia virus infection (mCherry reporter signal); Vaccinia virus mCherry reporter infection, fluorescence; 310,000 tested, 0.63% active; AID 720579; Potency, µM (doses to about 36.5 µM), without a hit: at the top dose activity change, negative = inhibition, hits mostly inhibitors; calls by dose curve; tested in A549 cells; note: nearly all actives have a fitted effect of over 35% in size
# FMDV antiviral – antivirals against foot and mouth disease virus; AID 1159524; 410,000 tested, 1.2% active; Potency, µM (doses to about 57.9 µM), for the others: at the highest dose activity change, negative = inhibition, usual class: inhibitors; FMDV antiviral cell-based qHTS; calls by dose curve; tested in HEK293T cells; note: read-out not given here; nearly all actives have a fitted effect of over 45% in size
# Active calls of the source: *; i = inactive; ? = inconclusive; . = not tested or not shown; ! = not confirmed by another sample; [ ] = dose if it differs, or a comment. % is set by controls: 0 for no effect and ±100 for the full control effect; potency is the fitted concentration of half-maximal effect.
SMILES,LASV entry inh,Vaccinia Venus,Marburg entry inh,Vaccinia mCherry,FMDV antiviral
COc1ccc(N2CCN(c3ncnc4c3nc3n4CCCCC3)CC2)cc1,-12%[46.1 µM],?,.,?,11µM*
O=C(O)C1=CC[C@@H](c2ccc(Cl)cc2)N(S(=O)(=O)c2ccc(Cl)cc2)[C@H]1c1ccccc1,.,-20%,.,i,-15%
CC1CCC(NC(=O)c2ccc(CS(=O)(=O)c3cccc(C(F)(F)F)c3)o2)CC1 (stereo not given),-1%[46.1 µM],-3%,?,-15%,-25%
COC(=O)c1cn([C@@H]2C[C@@H](C(=O)Nc3cccc(SC)c3)N(C3CCCC3)C2)nn1,.,-1%,.,-7%,-13%
CCOC(=O)c1ccc(Nc2ncnc3c2cnn3C)cc1,24%,-4%,-6%,-10%,.
CNCCCC1Sc2ccccc2Oc2ccccc21 (stereo not given),?,-30%,?,?,?
Cc1ccccc1C(=O)N1CCC2CC1c1cc(-c3ccc(F)cc3)ccc12 (stereo not given),.,-26%,.,-3%,32µM*
Cc1ccc(NC(=O)N2CCc3c([nH]c4ccccc34)C2c2ccccc2F)c(Cl)c1 (stereo not given),7.9µM*,-9%,.,-12%,-10%
CCOC(=O)C1=C2C=C(OCC)C=CC2OC1c1ccccc1 (stereo not given),.,.,-25%[46.1 µM],.,.
O=C(NC1CCCCC1)c1ccc(Cn2c(SCc3ccccc3F)nc3cccnc32)cc1,-10%[46.1 µM],-16%,.,i,1%
CC(=O)Nc1ccc(CN(C)CC2CCCN(CCc3cccc(C(F)(F)F)c3)C2)cc1 (stereo not given),?,-24%,10µM*,-27%,-29%
CCN1CCC(N(Cc2cccc(OC)c2)C(=O)Nc2ccc(C)cc2Cl)CC1,-20%[46.1 µM],-10%,.,-5%,-7%
Cc1ccc(NC(=O)CSc2ccc(Br)cc2)cc1S(=O)(=O)N1CCOCC1,?,-15%,?,?,?
C=CCn1cc(C(=O)NCCOC)c(=O)c2cc(S(=O)(=O)N(CC)CC)ccc21,12µM*,.,2%,.,52%
COc1ccc(CN2CCN(C(=O)c3ccc(S(=O)(=O)NCc4ccco4)cc3)CC2)cc1F,?,-28%,?,-3%,?
CCCC[C@H](CN[C@@H](CNC)[C@H](C)CC)NCCC12CCC(CC1)C2,.,22µM*,.,22µM*,-2%
CC1CN(CC(=O)Nc2cccc(C(=O)Nc3cccc(C(F)(F)F)c3)c2)CC(C)O1 (stereo not given),?,?,?,-13%,?
CCCCN(CCC(=O)O)c1ccc(/C=C/c2ccnc3ccccc23)cc1,.,-8%,.,?,.
CC1(C)CC(=O)C(C(C2=C(O)CC(C)(C)CC2=O)c2ccc(Br)s2)C(=O)C1 (stereo not given),13µM*,-11%,?,-8%,5.6µM*
CC(C)(C)C(=O)/C=c1\[nH]c(=O)/c(=C\c2ccc(F)cc2)s1,-9%,11µM*,-18%[46.1 µM],.,-24%
CC[C@H]1SC2=NC(C)=C(C(=O)OCCOC)[C@@H](c3ccc(C(=O)OC)cc3)N2C1=O,.,.,-19%,.,.
CC(C)c1ccccc1-n1c(SCc2cc(=O)oc3ccc4ccccc4c23)nnc1-c1cccnc1,?,-17%,?,-24%,14µM*
Cc1ccc(C(=O)NCCc2cccs2)cc1,?,.,1.8µM*,.,-71%
Cc1nn(-c2ccccc2)cc1/C=N/NC(N)=S,9%,?,-8%,11µM*,49%
COc1ccccc1NC(=O)Nc1nc(CC(=O)NCc2ccc(F)cc2)cs1,-1%,?,?,?,40µM*
SMILES,LASV entry inh,Vaccinia Venus,Marburg entry inh,Vaccinia mCherry,FMDV antiviral
CC(C)C(=O)Nc1ccc2nc(SCC(=O)N3CCc4ccccc43)sc2c1,-6%[46.1 µM],-2%,-19%[46.1 µM],-4%,35µM*
O=C(O)CCn1cc(/C=C2\NC(=S)N(c3ccccc3)C2=O)c(-c2ccc(Br)cc2)n1,5%,.,11%,.,-9%
Cc1ccc2nc(NC(=O)c3ccccn3)sc2c1,.,?,?,22µM*,8.9µM*
COc1cc(OC)cc(-c2nnc(NC(=O)CCS(=O)(=O)c3ccc(C)cc3)o2)c1,?,?,-12%[46.1 µM],7.9µM*,-15%
C=CCn1cc(/C=N/Nc2nc3ccccc3[nH]2)c2ccccc21,4.5µM*,?,?,-26%,-71%
CCc1nc2c(OCc3ccc(C(F)(F)F)cc3)cccn2c1N(C=O)Cc1ccc(OC)cc1,.,-18%,.,-20%,?
CCOC(=O)N1CCc2c(sc3c2C(=O)NC(c2ccccc2)N3)C1 (stereo not given),?,-27%,3.2µM*,.,?
Nc1nc2ccccc2n1CCOc1ccc(Cl)cc1,1%,-24%,?,-26%,-4%
COC(=O)C1=C(C)NC(C)=C(C(=O)OC(C)(C)CN(C)CCC(c2ccccc2)c2ccccc2)C1c1cccc([N+](=O)[O-])c1 (stereo not given),8.2µM*,.,?,.,.
CCSc1nc2ccccc2n1C(=O)/C=C\c1ccc(OC)c(OC)c1,?,?,13µM*,13µM*,13µM*
CCOC(=O)C1=C(C)NC(C)=C(C(=O)OC)C1c1cccc([N+](=O)[O-])c1 (stereo not given),?,-20%,2.5µM*!,-6%,-24%
CC(C)Cn1c(N)c(C(=O)NCC2CCCO2)c2nc3ccccc3nc21 (stereo not given),-27%,10µM*,?,10µM*,?
O=C(NCCc1ccccn1)C1CC12CCN(C(=O)c1ccccc1Cl)CC2 (stereo not given),.,-20%,.,-1%,-12%
O=C1CCNc2cc3ccccc3cc21,-4%,?,0%,22µM*,-5%
Cn1c(=O)c([N+](=O)[O-])c(Cl)c2ccccc21,?,-4%,?,-14%,14µM*
CC(C)[C@@H](OCc1ccccc1)[C@H](C)/C=N/OC[C@@H](O)[C@H]1O[C@@H]2OC(C)(C)O[C@@H]2[C@H]1O,.,.,-5%[14.2 µM],.,.
CC(=O)C1=C(O)C(=O)N(c2cccc(C(=O)O)c2)[C@@H]1c1ccc(F)cc1,.,.,25%,.,.
COc1cc([C@@H]2c3cc4c(cc3[C@@H](O)[C@H]3COC(=O)[C@H]23)OCO4)cc(OC)c1O,.,?,.,11µM*,.
CN(C)Cc1c(C(C)(C)O)[nH]c2ccc(C(F)(F)F)cc12,.,-5%,.,-1%,-14%
COc1cc(OC)c(OC)cc1/C=c1\[nH]c(=O)/c(=C/c2cc(OC)c(OC)cc2OC)[nH]c1=O,.,-18%,.,-11%,.
C#CCOCCOCCOCCNc1nc(N2CCN(C(=O)CCCCCCCCCCNC(=O)[C@H](CCC(=O)O)n3cc(CCCCCN)nn3)CC2)nc(N2CCN(C(=O)CCCCCCCCCCNC(=O)[C@@H]([C@H](C)O)n3cc(C)nn3)CC2)n1,.,-10%,.,i,9%
[N-]=[N+]=Nc1nc2c(N)ncnc2n1C1OC(CO)C(O)C1O (stereo not given),.,13µM*,.,8.9µM*,-29%
Cc1c(C(=O)Nc2ccc(F)cc2)oc2ccc(S(=O)(=O)N3CCCCCC3)cc12,-7%[46.1 µM],-30%,.,-26%,28µM*
CC1=NOC(=O)/C1=C\c1ccc(-c2ccc(Cl)c(C(=O)O)c2)o1,0%,6%,-15%,-10%,2%
COc1ccccc1CN1CCCC(C(=O)c2ccccc2OC)C1 (stereo not given),?,-3%,?,?,-13%

# Assay outcomes as filed in PubChem.
